Records with an inconclusive call do not appear. A call without a number means that no potency is given here. A number with no mark means an inactive call. The source made the active and inactive calls. The call rests on the fitted dose curve; in most records, active means well fitted cell-killing curve with a large enough effect in the repeat runs; inconclusive means weak or mixed curves, or effect the other way; inactive means flat fitted curve, though single readings scatter.
What was measured:
[1] = cAMP Responsive Elements (CRE) small molecule antagonists, cell-based qHTS assay: qHTS cell viability counter screen (AID 2060913); further: nearly all actives have a fitted effect of over 40% in size
Method in brief: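 Cytotoxicity counter screen multiplexed with the CRE-bla antagonist read: HEK293T cells in DMEM with dialyzed FBS and 25 mM HEPES were treated 3 hrs under 0.25 uM final NKH477, then viability measured by CellTiter-Glo luminescence.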

[2] = cAMP Responsive Elements (CRE) small molecule agonists, cell-based qHTS assay: qHTS cell viability counter screen (AID 2060914); further: nearly all actives have a fitted effect of over 50% in size
Method in brief: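 Cytotoxicity was measured as ATP luminescence (CellTiter-Glo, 30 min at room temperature) in the same wells as the CRE-bla FRET read-out. HEK293T CRE-bla cells had 3 h compound exposure at 37C/5% CO2.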
Potency means the concentration at half of the fitted maximal effect.

SMILES	Potency [1]	Potency [2]	viability change, negative = cytotoxic [1]	activity change, negative = cytotoxicity [2]
O=C(O)COC(=O)Cc1ccccc1Nc1c(Cl)cccc1Cl	inactive	inactive	–	–
c1cc2ccc3ccc4ccc5cccc6c(c1)c2c3c4c56	–	–	18.5% [at 3.27 µM]	-0.0627% [at 3.27 µM]
c1ccc2cc3c4ccccc4c4ccccc4c3cc2c1	inactive	inactive	–	–
C/C(=C1\CCOC(=O)S1)N(C=O)Cc1cnc(C)nc1N	inactive	inactive	–	–
COc1ccc(CCN(C)CCCN2CCc3cc(OC)c(OC)cc3CC2=O)cc1OC	inactive	inactive	–	–
COc1c(C)c2c(c(O)c1C/C=C(\C)CCC(=O)OCCN1CCOCC1)C(=O)OC2	inactive	inactive	–	–
Cc1cc(C)c(/C=C2\C(=O)Nc3ccccc32)[nH]1	inactive	inactive	–	–
N#CCN(CC#N)CCN(CC#N)CC#N	inactive	inactive	–	–
CC(=O)O[C@@H]1C(=O)O[C@@H]2[C@H]1OC(=O)[C@@H]2OC(C)=O	inactive	inactive	–	–
N[C@@H](Cc1cc(I)c(Oc2cc(I)c(O)c(I)c2)c(I)c1)C(=O)O	inactive	inactive	–	–
CC(=O)SC[C@@H](C)C(=O)N1CCC[C@H]1C(=O)N[C@@H](Cc1ccccc1)C(=O)O	inactive	inactive	–	–
CC(C)C1CCC(C(=O)N[C@H](Cc2ccccc2)C(=O)O)CC1 (stereo not given in full)	inactive	inactive	–	–
O=C1NC(=O)[C@@H]2CC=CC[C@H]12	inactive	inactive	–	–
C=CC(=O)OCCCCCCCC(C)C	inactive	inactive	–	–
CCCCOC(=O)CCC(C)=O	inactive	inactive	–	–
OC[C@@H](O)C(O)[C@@H](O)CO (stereo not given in full)	inactive	inactive	–	–
CCC(=O)OC(C)(C)C1CC=C(C)CC1 (stereo not given)	inactive	inactive	–	–
C#C[C@]1(O)CC[C@H]2[C@@H]3CCC4=CC(=O)CC[C@@H]4[C@H]3CC[C@@]21CC	inactive	inactive	–	–
CCc1ccccc1O	inactive	inactive	–	–
CN1CCCC(CC2c3ccccc3Sc3ccccc32)C1 (stereo not given)	inactive	inactive	–	–
O=[N+]([O-])c1cccc(S(=O)(=O)O)c1	inactive	inactive	–	–
O=C(O)O	–	–	7.81% [at 8.39 µM]	-5.94% [at 8.39 µM]
Nc1ccc(Cl)cc1Cl	inactive	inactive	–	–
CCCCCCOC(=O)CCCCC(=O)OCCCCCC	inactive	inactive	–	–
CC(C)(CO)[N+](=O)[O-]	inactive	inactive	–	–

SMILES	Potency [1]	Potency [2]	viability change, negative = cytotoxic [1]	activity change, negative = cytotoxicity [2]
CO/N=C(/C(=O)N[C@@H]1C(=O)N2C(C(=O)OCOC(=O)C(C)(C)C)=C(C)CS[C@H]12)c1csc(N)n1	inactive	inactive	–	–
CC(C)CNCC(C)C	inactive	inactive	–	–
CCCC(=O)Nc1ccc(O)c(C(C)=O)c1	inactive	inactive	–	–
CCCCCCCCCC(C)C=O (stereo not given)	inactive	inactive	–	–
COC(OC)(C(=O)c1ccccc1)c1ccccc1	inactive	inactive	–	–
Cc1cscn1	inactive	inactive	–	–
CCCCCN(CCCCC)C(=O)C(CCC(=O)O)NC(=O)c1ccc(Cl)c(Cl)c1 (stereo not given)	inactive	inactive	–	–
O=C(O)CCSSCCC(=O)O	inactive	inactive	–	–
Cn1cnc2ncnc(N)c21	inactive	inactive	–	–
O=C(NCCc1c[nH]c2ccccc12)c1cccnc1	inactive	inactive	–	–
COC(=O)CCC(=O)O	inactive	inactive	–	–
CC(C)(C)c1nnc(NS(=O)(=O)c2ccc(N)cc2)s1	inactive	inactive	–	–
N#C/C(=C1\SCC(c2ccccc2Cl)S1)n1ccnc1 (stereo not given)	inactive	inactive	–	–
CCCCC1C(=O)N(c2ccccc2)N(c2ccc(O)cc2)C1=O (stereo not given)	inactive	inactive	–	–
CN(C)C(=O)CNC(=O)Cc1ccccc1	inactive	inactive	–	–
C/C=C1\[C@H]2C=C(C)C[C@]1(N)c1ccc(=O)[nH]c1C2	inactive	inactive	–	–
CC(=O)c1ccc2c(c1)N(CCCN1CCC(CCO)CC1)c1ccccc1S2	inactive	inactive	–	–
O=C(O)c1cc(=O)c2ccccc2o1	inactive	inactive	–	–
CCC(=O)Nc1ccc(O)cc1	inactive	inactive	–	–
CCOC(=O)C1=NN(c2ccc(Cl)cc2Cl)C(C)(C(=O)OCC)C1 (stereo not given)	inactive	inactive	–	–
CCSC(=O)N(CC(C)C)CC(C)C	inactive	inactive	–	–
CN(C)[C@@H]1C(=O)C(C(N)=O)=C(O)[C@@]2(O)C(=O)C3=C(O)c4c(O)ccc(Cl)c4[C@@H](O)[C@H]3C[C@@H]12	inactive	inactive	–	–
O=C(c1ccccc1)c1ccccc1	inactive	inactive	–	–
CCCCCCc1ccc(O)cc1O	inactive	inactive	–	–
C[n+]1cc2c3c(ccc2c2ccc4cc5c(cc4c21)OCO5)OCO3	3.66 µM (active)	3.26 µM (active)	–	–

Source: PubChem BioAssay (Tox21)
